Columns and labels:
[1] = molecular target: Calcium/calmodulin-dependent protein kinase type 1 (Homo sapiens) (UniProt Q14012); conditions: at 1 µM
[2] = molecular target: Calcium/calmodulin-dependent protein kinase type 1 (Homo sapiens) (UniProt Q14012); conditions: at 10 µM
[3] = molecular target: Calcium/calmodulin-dependent protein kinase type II subunit beta (Homo sapiens) (UniProt Q13554); conditions: at 1 µM
[4] = molecular target: Calcium/calmodulin-dependent protein kinase type II subunit beta (Homo sapiens) (UniProt Q13554); conditions: at 10 µM
[5] = molecular target: Calcium/calmodulin-dependent protein kinase type II subunit gamma (Homo sapiens) (UniProt Q13555); conditions: at 1 µM
Calcium/calmodulin-dependent protein kinase type II subunit gamma (Homo sapiens), sequence (Q13555 whole entry): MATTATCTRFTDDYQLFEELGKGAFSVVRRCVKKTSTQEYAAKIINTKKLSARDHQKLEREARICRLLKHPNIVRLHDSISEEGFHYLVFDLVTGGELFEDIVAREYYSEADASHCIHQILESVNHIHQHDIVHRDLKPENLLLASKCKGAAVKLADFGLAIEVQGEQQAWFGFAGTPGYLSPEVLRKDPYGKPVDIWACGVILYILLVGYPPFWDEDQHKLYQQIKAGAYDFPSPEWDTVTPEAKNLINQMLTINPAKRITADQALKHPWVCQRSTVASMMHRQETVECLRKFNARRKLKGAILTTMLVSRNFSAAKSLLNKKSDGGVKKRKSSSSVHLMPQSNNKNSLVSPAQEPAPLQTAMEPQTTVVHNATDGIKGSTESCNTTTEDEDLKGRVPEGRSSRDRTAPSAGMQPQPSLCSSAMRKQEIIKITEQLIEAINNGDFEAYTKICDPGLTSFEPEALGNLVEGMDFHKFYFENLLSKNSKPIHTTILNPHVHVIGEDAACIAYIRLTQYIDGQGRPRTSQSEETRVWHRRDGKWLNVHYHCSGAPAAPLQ

[6] = molecular target: Calcium/calmodulin-dependent protein kinase type II subunit gamma (Homo sapiens) (UniProt Q13555); conditions: at 10 µM
[7] = molecular target: Calcium/calmodulin-dependent protein kinase type II subunit delta (Homo sapiens) (UniProt Q13557); conditions: at 1 µM
Calcium/calmodulin-dependent protein kinase type II subunit delta (Homo sapiens), sequence (Q13557 whole entry): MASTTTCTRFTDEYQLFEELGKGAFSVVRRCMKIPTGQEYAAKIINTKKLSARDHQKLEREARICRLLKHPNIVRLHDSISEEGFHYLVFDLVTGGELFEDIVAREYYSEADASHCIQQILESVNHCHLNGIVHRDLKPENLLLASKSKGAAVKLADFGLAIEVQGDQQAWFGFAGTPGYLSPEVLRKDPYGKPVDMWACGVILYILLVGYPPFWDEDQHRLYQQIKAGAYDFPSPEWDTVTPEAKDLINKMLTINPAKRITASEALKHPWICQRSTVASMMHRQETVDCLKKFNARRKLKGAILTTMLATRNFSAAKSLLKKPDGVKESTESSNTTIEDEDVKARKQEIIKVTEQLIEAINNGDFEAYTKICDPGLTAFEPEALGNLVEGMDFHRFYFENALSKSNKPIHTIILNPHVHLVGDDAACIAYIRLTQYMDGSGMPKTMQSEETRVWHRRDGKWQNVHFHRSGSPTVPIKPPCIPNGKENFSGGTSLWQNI

[8] = molecular target: Calcium/calmodulin-dependent protein kinase type II subunit delta (Homo sapiens) (UniProt Q13557); conditions: at 10 µM
[9] = molecular target: T1, Calcium/calmodulin-dependent protein kinase type IV (Homo sapiens) (UniProt Q16566); conditions: at 1 µM
T1 sequence (whole entry): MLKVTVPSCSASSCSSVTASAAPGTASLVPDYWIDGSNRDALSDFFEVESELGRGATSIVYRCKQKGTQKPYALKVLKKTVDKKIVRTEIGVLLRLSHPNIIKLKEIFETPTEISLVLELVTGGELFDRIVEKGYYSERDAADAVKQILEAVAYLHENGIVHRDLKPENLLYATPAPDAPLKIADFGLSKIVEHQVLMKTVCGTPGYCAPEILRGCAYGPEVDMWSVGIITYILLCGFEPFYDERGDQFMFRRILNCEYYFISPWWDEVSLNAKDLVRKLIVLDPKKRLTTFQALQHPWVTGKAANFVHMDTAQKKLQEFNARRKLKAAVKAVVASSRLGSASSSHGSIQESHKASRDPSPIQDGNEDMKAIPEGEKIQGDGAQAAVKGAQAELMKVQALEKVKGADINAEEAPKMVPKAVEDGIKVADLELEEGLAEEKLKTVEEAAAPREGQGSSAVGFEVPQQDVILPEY

[10] = molecular target: T1, Calcium/calmodulin-dependent protein kinase type IV (Homo sapiens); conditions: at 10 µM

Calcium/calmodulin-dependent protein kinase type 1 (Homo sapiens), sequence (Q14012 whole entry, looked up): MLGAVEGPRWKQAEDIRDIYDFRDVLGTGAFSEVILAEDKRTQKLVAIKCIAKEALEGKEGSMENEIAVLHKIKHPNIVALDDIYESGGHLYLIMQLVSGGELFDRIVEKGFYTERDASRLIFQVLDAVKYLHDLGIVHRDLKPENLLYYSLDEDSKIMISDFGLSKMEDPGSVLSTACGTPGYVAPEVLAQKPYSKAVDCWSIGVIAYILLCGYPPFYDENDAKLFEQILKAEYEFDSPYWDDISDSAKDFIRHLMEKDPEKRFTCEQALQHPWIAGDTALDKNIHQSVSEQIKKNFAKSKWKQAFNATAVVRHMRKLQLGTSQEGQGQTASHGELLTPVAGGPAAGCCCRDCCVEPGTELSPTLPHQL
Calcium/calmodulin-dependent protein kinase type II subunit beta (Homo sapiens), sequence (Q13554 whole entry): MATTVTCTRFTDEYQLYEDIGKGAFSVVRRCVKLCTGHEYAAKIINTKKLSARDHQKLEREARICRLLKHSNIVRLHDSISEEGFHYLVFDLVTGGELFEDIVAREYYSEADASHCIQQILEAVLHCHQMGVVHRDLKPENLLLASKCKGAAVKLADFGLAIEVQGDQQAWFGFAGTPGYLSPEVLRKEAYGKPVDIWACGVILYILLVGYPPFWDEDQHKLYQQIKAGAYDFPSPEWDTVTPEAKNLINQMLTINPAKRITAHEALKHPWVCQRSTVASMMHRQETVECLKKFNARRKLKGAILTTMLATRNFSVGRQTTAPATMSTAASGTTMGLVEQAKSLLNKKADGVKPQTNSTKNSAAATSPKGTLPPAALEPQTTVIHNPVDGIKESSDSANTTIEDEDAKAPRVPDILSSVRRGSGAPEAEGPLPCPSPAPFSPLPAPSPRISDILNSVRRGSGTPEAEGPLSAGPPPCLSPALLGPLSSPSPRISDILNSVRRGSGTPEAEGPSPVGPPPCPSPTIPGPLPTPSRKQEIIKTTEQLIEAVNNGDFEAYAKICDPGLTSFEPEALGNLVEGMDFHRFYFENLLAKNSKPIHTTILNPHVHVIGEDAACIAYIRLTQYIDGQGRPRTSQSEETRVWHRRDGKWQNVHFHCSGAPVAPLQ

SMILES | residual activity [1] [%] | residual activity [2] [%] | residual activity [3] [%] | residual activity [4] [%] | residual activity [5] [%] | residual activity [6] [%] | residual activity [7] [%] | residual activity [8] [%] | residual activity [9] [%] | residual activity [10] [%]
O=C1Nc2ccc3ncsc3c2/C1=C/c1c[nH]cn1 | 72 | 22 | 13 | 3 | 21 | -1 | 18 | 4 | 80 | 24
COc1cc(OC)c(/C=C2\C(=O)Nc3ccccc32)c(OC)c1 | 96 | 82 | 102 | 76 | 105 | 96 | 107 | 89 |  | 101
COC(=O)[C@@]1(O)C[C@H]2O[C@]1(C)n1c3ccccc3c3c4c(c5c6ccccc6n2c5c31)C(=O)NC4 | 6 | 1 | 0 | -1 | 1 | 0 | 0 | 1 | 24 | 11
O=c1[nH]c2ccccc2n1C1CCN(Cc2ccc(-c3nc4cc5[nH]cnc5cc4nc3-c3ccccc3)cc2)CC1 | 103 | -5 | 94 | 6 | 104 | 16 | 102 | 2 | 130 | 49
CCc1nc(-c2ccc(OC)cc2)[nH]c1-c1ccncc1 | 108 | 101 |  | 76 |  |  | 110 | 80 |  | 
CCn1cnc2c(Nc3cccc(Cl)c3)nc(N[C@@H]3CCCC[C@@H]3N)nc21 | 84 | 27 | 93 | 45 | 43 | 10 | 44 | 10 | 77 | 17
c1cc(-c2cnn3cc(-c4ccc(OCCN5CCCCC5)cc4)cnc23)ccn1 |  | 61 | 48 | 8 | 39 | 7 | 40 | 6 |  | 87
O=C1NC(=O)c2c1c1c3ccccc3n3c1c1c2c2ccccc2n1C1CCC3O1 | 63 | 48 | 32 | 32 | 0 | 1 | -1 | 5 | 90 | 100
N/C(=N\[N+](=O)[O-])N/N=C\c1ccc(-c2cccc([N+](=O)[O-])c2)o1 | 93 | 49 | 92 | 76 | 91 | 53 |  |  |  | 
CN[C@@H]1C[C@H]2O[C@@](C)([C@@H]1OC)n1c3ccccc3c3c4c(c5c6ccccc6n2c5c31)C(=O)NC4 |  |  |  | 0 |  |  |  |  |  | 
COc1ccc2c(c[n+](C)c3c4cc5c(cc4ccc23)OCO5)c1OC |  | 86 | 80 | 55 |  | 70 |  | 85 |  | 69
O=[N+]([O-])/C=C/c1ccc2c(c1)OCO2 | 108 | 84 | 90 | 84 | 107 | 100 | 109 | 97 | 132 | 14
C[S+]([O-])c1ccc(-c2nc(-c3ccc(F)cc3)c(-c3ccncc3)[nH]2)cc1 (stereo not given) | 115 | 99 | 114 | 98 | 103 | 100 | 108 | 89 | 113 | 98
O=C1c2ccccc2-c2nc3nnnn3nc21 | 107 | 100 | 105 |  |  | 105 | 104 | 103 | 122 | 113
COc1ccc2c(c1)/C(=C/c1cnc[nH]1)C(=O)N2 |  | 77 |  |  | 49 | 10 | 42 | 8 |  | 
CC(C)(C)c1cc(C=C(C#N)C#N)cc(Br)c1O | 121 | 105 |  |  | 102 | 55 | 104 | 46 | 115 | 83
CC(C)[C@H](CO)Nc1nc(Nc2cccc(Cl)c2)c2ncn(C(C)C)c2n1 | 93 | 78 | 95 | 68 | 100 | 42 | 99 | 46 |  | 60
COc1cc2ncnc(Nc3ccc(OCc4ccccc4)cc3)c2cc1OC | 92 | 57 | 106 | 95 | 109 | 93 | 100 | 83 | 92 | 91
